# Calls of active or inactive are those of the source. Rule for the calls: active = hit-call score of the fitted dose curve at least 0.9, where 1 is the maximum; inactive = score below 0.9.
# What was measured:
# [1] = CCTE_Padilla_ZF_Score.Craniofacial: CCTE's 144 Hour Post-fertilization zebrafish Assay Score for Craniofacial Malformation, Padilla Lab (AID 2284405)
# Method in brief: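 Craniofacial defects were scored at 6 dpf by two blinded observers using stereomicroscopy. Exposure of wild-type embryos began at 6–8 hpf in sealed wells of 10% Hanks' solution at 26C, with chemical removed by rinsing at 5 dpf.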
# [2] = CCTE_Padilla_ZF_Score.Edema: CCTE's 144 Hour Post-fertilization zebrafish Assay Score for Edema Malformation, Padilla Lab (AID 2284406)
# Method in brief: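 Edema scored at 6 dpf by two blinded observers under a stereo microscope, in single outbred wild-type larvae exposed from 6-8 hpf in sealed wells (Hanks', 26C, 14:10 h light) and chemical-free after a 5 dpf rinse.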
# [3] = CCTE_Padilla_ZF_Score.Spine: CCTE's 144 Hour Post-fertilization zebrafish Assay Score for Spine Malformation, Padilla Lab (AID 2284407)
# Method in brief: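 Spine malformation scored at 6 dpf by two independent blinded observers under stereomicroscope, after static sealed exposure from 6–8 hpf at 26C in Hanks' solution with rinse on 5 dpf. Positive-direction fit against DMSO control.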
# [4] = CCTE_Padilla_ZF_Score.Swim_bladder: CCTE's 144 Hour Post-fertilization zebrafish Assay Score for Swim Bladder Malformation, Padilla Lab (AID 2284408)
# Method in brief: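 Swim bladder inflation scored at 6 dpf by two blinded observers under a stereo microscope. Exposure ran from 6–8 hpf in sealed wells of 10% Hanks' at 26C, with rinsing at 5 dpf; DMSO served as baseline.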
# [5] = CCTE_Padilla_ZF_Score.Position: CCTE's 144 Hour Post-fertilization zebrafish Assay Score for Position, Padilla Lab (AID 2284409)
# Method in brief: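 Wild-type zebrafish embryos (with chorions) exposed singly from 6–8 hpf in sealed wells of Hanks' solution at 26C, rinsed at 5 dpf. At 6 dpf, blinded assessors scored abnormal water-column position by brightfield stereomicroscopy, relative to DMSO.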
# [6] = CCTE_Padilla_ZF_Score.Living: CCTE's 144 Hour Post-fertilization zebrafish Assay Score for Viability, Padilla Lab (AID 2284410);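 note: larval death at 6 dpf judged by absent heartbeat or coagulation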
# Protocol: (§1) CCTE_Padilla_ZF_Phenotype_Score is a whole embryo, multiplexed assay using zebrafish ova exposed for 144 hours post fertilization on a 96-well plate.CCTE_Padilla_ZF_Score.Living is one of one assay component(s) measured or calculated from the CCTE_Padilla_ZF_Phenotype_Score assay. It is designed to make measurements of zebrafish development as detected with brightfield microscopy of developing zebrafish embryos.Data from the assay component CCTE_Padilla_ZF_Score.Living was analyzed into 1 assay endpoints. This assay endpoint, CCTE_Padilla_ZF_Score.Living, was analyzed in the positive analysis fitting direction relative to DMSO as the negative control and baseline of activity. Using a type of viability reporter, gain-of-signal activity can be used to understand changes in developmentals as they relate to the whole embryo. To generalize the intended target to other relatable targets, this assay endpoint is annotated to the zebrafish development intended target family, where the subfamily is embryonic mortality.
# (§2) Zebrafish husbandry: Wild type adult zebrafish (Danio rerio; undefined outbred stock obtained from Aquatic Research Organisms, Hampton, NH, 03842) were housed in an AAALAC-approved animal facility at 28C with a 14:10 h light: dark cycle (lights on at 08:30 h). […]
# [7] = CCTE_Padilla_ZF_Score.General: CCTE's 144 Hour Post-fertilization zebrafish Assay Score for General Malformation, Padilla Lab (AID 2284411)
# Method in brief: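 Malformation, death and hatching were scored at 6 dpf by two blinded observers under a stereo microscope. Embryos were dosed singly from 6-8 hpf in sealed plates of 10% Hanks' at 26C and rinsed on 5 dpf; DMSO baseline.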
# [8] = CCTE_Padilla_ZF_Score.Tail: CCTE's 144 Hour Post-fertilization zebrafish Assay Score for Tail Malformation, Padilla Lab (AID 2284414)
# Method in brief: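 Tail malformations were scored at 6 dpf by two blinded assessors under a stereo microscope. Chorionated embryos had been exposed from 6-8 hpf in sealed wells of 10% Hanks' at 26 C, then rinsed free of chemical at 5 dpf.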
# [9] = CCTE_Padilla_ZF_Score.Blood_pooling: CCTE's 144 Hour Post-fertilization zebrafish Assay Score for Blood Pooling, Padilla Lab (AID 2284415)
# Method in brief: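 Blood pooling was scored at 6 dpf under a stereo microscope by two blinded assessors, fitted upward against DMSO. Single embryos were dosed at 6–8 hpf in 10% Hanks', kept sealed at 26C (14:10 h cycle) and rinsed at 5 dpf.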
# [10] = CCTE_Padilla_ZF_Score.Any: CCTE's 144 Hour Post-fertilization zebrafish Assay Score for Any Mortality or Malformation, Padilla Lab (AID 2284416)
# Protocol: as §1, with “plate.CCTE_Padilla_ZF_Score.Any” for “plate.CCTE_Padilla_ZF_Score.Living”, “CCTE_Padilla_ZF_Score.Any” for “CCTE_Padilla_ZF_Score.Living”, “CCTE_Padilla_ZF_Score.Any,” for “CCTE_Padilla_ZF_Score.Living,”, “embryonic morphogenesis and” for “embryonic”
# as §2
compound,measurement,setting,value
CCNS(=O)(=O)C(F)(F)C(F)(F)C(F)(F)C(F)(F)C(F)(F)C(F)(F)C(F)(F)C(F)(F)F,outcome,[1],inactive
same,AC50,[2],2.86 µM (active)
same,outcome,[3],inactive
same,AC50,[4],3.57 µM (active)
same,outcome,[5],inactive
same,AC50,[6],22.2 µM (active)
same,AC50,[7],3.11 µM (active)
same,outcome,[8],inactive
same,outcome,[9],inactive
same,AC50,[10],3.96 µM (active)
